Results reported in PubChem BioAssay.

Assay: modulators of S6 phosphorylation in cells, primary screen, cell-based, A549, cytoblot, luminescence, serum-stimulated (AID 1158);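 further: serum-stimulated A549 lung adenocarcinoma cells; signal is phosphorylated S6 detected by cytoblot immunostaining with HRP secondary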
Settings: A549 phospho-S6 cytoblot, 5 h, higher = more signal

First: CCCCC(=C=CC[C@@H](O)c1cccc(OCCO)c1)CCO
Second: CC(C)C(=C=CC[C@@H](O)c1ccc(OCCO)cc1)CCO
The z-score of the first is lower: 1.3 for the first, 1.42 for the second.

First: C=CCOC(=O)[C@@H]1[C@H]2C(=O)O[C@H](c3ccccc3)[C@H](c3ccccc3)N2[C@H](c2ccc(OCCOC(=O)[C@H]3C[C@H]4C(=O)NCC(=O)N4[C@H]3c3ccc(O)cc3)cc2)[C@@]12C(=O)Nc1ccc(I)cc12
Second: O=C1O[C@@H](c2ccccc2)[C@@H](c2ccccc2)N2[C@@H](c3ccc(OCCO)cc3)[C@]3(C(=O)Nc4ccc(C#CCCO)cc43)[C@@H](C(=O)Nc3nc4ccccc4s3)[C@H]12
The z-score of the first is lower: 0.379 for the first, 0.922 for the second.

Compared with `CN1C=C(C(=O)OCCS(C)(=O)=O)C(C(=O)OCCS(C)(=O)=O)=CC(CCCO)=CC1c1ccc(CN2CCCC2)cc1` (centres undefined), `COCCCNC(=O)[C@@H]1c2ccccc2C(=O)N(C2CCCCC2)[C@H]1c1ccc(CO)cc1` is higher in z-score: -0.0029 for the first, 2.35 for the second.

Compared with `COCCOC(=O)N1C(=O)[C@@]2(c3cc(C#CC4(O)CCCCCC4)ccc31)[C@H](C(=O)N1CCc3cc(OC)c(OC)cc3C1)[C@H]1C(=O)O[C@H](c3ccccc3)[C@H](c3ccccc3)N1[C@@H]2c1ccc(O)cc1`, `COCCOC(=O)N1C(=O)[C@@]2(c3cc(C#Cc4ccc(OC)cc4)ccc31)[C@H](c1ccc(OCCO)cc1)N1[C@H](c3ccccc3)[C@H](c3ccccc3)OC(=O)[C@H]1[C@@H]2C(=O)N1CCCCCCC1` is higher in z-score: 0.278 for the first, 1.59 for the second.

Going from `C=CC[C@]1(C(=O)NCc2ccccc2)COC(c2ccc(OCCCO)cc2)=N1` to `[N-]=[N+]=NCc1ccccc1C[C@]1(C(=O)NCc2ccccc2)N=C(c2ccc(OCCCO)cc2)O[C@H]1c1ccccc1CN=[N+]=[N-]`, the z-score rises from -0.429 to 2.34.

First: CN(C)CCCNC(=O)[C@@]1(Cc2ccccc2I)c2ccccc2C(=O)N(Cc2ccccc2)[C@H]1c1ccc(CO)cc1
Second: COc1ccccc1CN1C(=O)c2ccccc2[C@](Cc2ccccc2I)(C(=O)NCCCN(C)C)[C@@H]1c1ccc(CO)cc1
The z-score of the first is higher: -0.5 for the first, -2.54 for the second.

First: COc1cccc(OC)c1C(=O)O[C@H]1[C@@H]2OC(=O)[C@H](Cc3cccc(Br)c3)C/C=C/C[C@@H](Cc3cccc(Br)c3)C(=O)O[C@H]2[C@@H](OC)O[C@@H]1CO
Second: COc1ccc(CCNC(=O)[C@@]2(C)c3ccccc3C(=O)N(Cc3cc(C(F)(F)F)cc(C(F)(F)F)c3)[C@H]2c2ccc(CO)cc2)cc1
The z-score of the first is lower: 0.0487 for the first, 2.76 for the second.

Going from `Cc1ccc(S[C@]2(C(=O)NC3CC3)CC(=O)N(Cc3cc(C(F)(F)F)cc(C(F)(F)F)c3)[C@@H]2c2ccc(CO)cc2I)cc1` to `COc1ccc(NN2C(C(O)c3cc(C(F)(F)F)cc(C(F)(F)F)c3)C=CC3C(=O)N(C4CCCCC4)C(=O)C32)cc1` (centres undefined), the z-score falls from -0.185 to -0.35.

Going from `CC1(C)OC[C@@]23C=C(Br)[C@@H](C[C@H]12)[C@@]1(CO1)C3=O` to `CCCC[C@H]1OB(O)C[C@H]2C1=C(COC)C[C@H]1C(=O)C=CC(=O)[C@H]12`, the z-score rises from -0.552 to 0.0946.

Going from `CCOC(=O)C1=CC[C@@H](c2ccccc2)N(S(=O)(=O)c2ccc(C)cc2)[C@H]1C#N` to `CCCC[C@@H]1C[C@H]1[C@@H](NC(=O)Cc1ccccc1)c1ccc(Cl)cc1`, the z-score falls from -0.769 to -1.06.

First: CCCC=C(CCC)[C@@H](NC(=O)c1ccco1)c1ccc(C(=O)OC)cc1
Second: CC(C)=CCN(C(=O)C#Cc1ccccc1)[C@H](CO)c1ccccc1
The z-score of the first is lower: -0.277 for the first, 0.21 for the second.

Compared with `CC(C)(C)OC(=O)CC[C@]1(C(N)=O)N=C(c2ccc(OCCCO)cc2)O[C@H]1c1ccccc1CN=[N+]=[N-]`, `C=CCC(OC(C)=O)[C@@H]1[C@@H](N(Cc2cc3ccccc3o2)C(=O)c2ccc(-c3ccccc3)cc2)c2cc(OCCCO)ccc2N1C(=O)c1ccc2ccccc2n1` (some centres undefined) is lower in z-score: 0.0054 for the first, -0.113 for the second.

Compared with `CC(C)c1ccc(NN2C(C(O)C(C)C)C=CC3C(=O)N(c4ccccc4)C(=O)C32)cc1` (centres undefined), `O=C1C2C=CC(C(O)c3ccc([N+](=O)[O-])cc3)N(Nc3ccccc3)C2C(=O)N1c1ccccc1` (centres undefined) is lower in z-score: -0.452 for the first, -1.32 for the second.

Going from `COc1ccc([Si](C)(C)[C@H]2[C@H](CCn3cc([C@H](O)c4ccccc4)nn3)O[C@@]3(C(=O)N(c4ccccc4)c4ccccc43)[C@@H]2C)cc1` to `O=C1C2C=CC(C(O)c3cccs3)N(Nc3ccccc3)C2C(=O)N1c1ccccc1` (centres undefined), the z-score rises from 0.448 to 2.34.

`N#Cc1ccc(C(O)C2C=CC3C(=O)NC(=O)C3N2Nc2ccccn2)cc1` (centres undefined) gave a z-score of -0.0329.
